# Measured values taken from PubChem BioAssay AID1851 (National Center for Advancing Translational Sciences (NCATS), 2009).
# Several values for one entry are separate records, joined by “and”; a condition that tells them apart may be missing. Equal values may be shown once. The whole screen tested about 16,000 compounds, of which about 5,800 (36%) were called active. Roughly 23% stayed inconclusive and do not appear here. Some of the results follow. Unmarked numbers belong to inactive results. Calls follow the shape of the dose curve; as a rule, active = well fitted curve in the direction sought with a large enough effect; inconclusive = small, poorly fitted or top-dose-only effect, or effect the other way; inactive = no such curve, though single readings can be large or run the other way.
# Target: Cytochrome P450 2C19 (Homo sapiens) (UniProt P33261)
# Sequence (P33261 whole entry, looked up): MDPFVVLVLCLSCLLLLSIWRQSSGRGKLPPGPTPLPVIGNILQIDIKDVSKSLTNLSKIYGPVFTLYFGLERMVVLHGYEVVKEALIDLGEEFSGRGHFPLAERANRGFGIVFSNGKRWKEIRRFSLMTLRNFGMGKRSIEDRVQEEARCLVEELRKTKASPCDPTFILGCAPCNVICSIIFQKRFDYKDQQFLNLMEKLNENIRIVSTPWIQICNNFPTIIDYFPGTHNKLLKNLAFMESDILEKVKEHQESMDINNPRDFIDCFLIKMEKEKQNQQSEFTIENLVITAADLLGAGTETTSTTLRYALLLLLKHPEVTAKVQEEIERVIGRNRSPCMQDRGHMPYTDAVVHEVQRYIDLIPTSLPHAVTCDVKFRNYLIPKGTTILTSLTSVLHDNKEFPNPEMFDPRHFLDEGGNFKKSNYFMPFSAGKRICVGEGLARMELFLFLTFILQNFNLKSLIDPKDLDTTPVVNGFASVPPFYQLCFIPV
# Assay: Cytochrome panel assay with activity outcomes
# Conditions: recombinant CYP, pro-luciferin dealkylation, luminescence, p450-cyp2c19; series mostly up to 57.1 µM
# % is scaled to controls: 0 for no effect and ±100 for the full control effect.
Compound,"activity, negative = inhibition",AC50
N#Cc1cccc(NC(=O)N2CCCC3(CCN(C(=O)c4csnn4)CC3)C2)c1,,inactive
Cc1cc(O)c(C(C)C)cc1N=Cc1ccccc1O,,0.398 µM (active)
O=C1CCCC2=C1C(c1ccc(OS(=O)(=O)c3ccc(Cl)cc3)cc1)C1=C(CCCC1=O)O2,,3.98 µM (active)
CC(C)CCOc1ccc(NC(=O)C2OC3OC(C)(C)OC3C3OC(C)(C)OC23)cc1 (stereo not drawn),,inactive
COc1ccc(Cl)cc1N=Nc1ncc[nH]1,,inactive
Cc1cc(NC(=O)COc2ccc(Cl)cc2Cl)n(-c2ccccc2)n1,,1.12 µM (active)
O=C(CCN1C(=O)C2C3C=CC(C3)C2C1=O)NCCN1CCCc2ccccc21 (stereo not drawn),,28.2 µM (active)
COc1ccc2c(c1)c(CC(=O)O)c(C)n2C(=O)c1ccccc1,,inactive
COc1ccc2c(CC(=O)NCC3CCC(C(=O)O)CC3)cc(=O)oc2c1 (stereo not drawn),,inactive
CCNc1ncc2nc(-c3cccc(C#N)c3)c(=O)n(CCC#N)c2n1,,inactive
COC(=O)N1CC(=O)N(OC)C1c1ccc(Cl)cc1Cl (stereo not drawn),,5.62 µM (active)
COc1cc2nc(N3CCN(C(=O)OCc4ccccc4)[C@H](C(=O)NC(C)(C)C)C3)nc(N)c2cc1OC,,inactive
N=C(N)SCCc1ccncc1,9% [at 11.4 µM],
Cc1cccc(NC(=S)NC(=O)c2cc(-c3ccccc3)nc3ccccc23)c1,,1.58 µM (active)
CC(=O)Nc1sc2c(c1CN1CCN(C)CC1)CCCC2,,6.31 µM (active)
C=CCn1c(=O)c2c(nc(-c3ccc(S(=O)(=O)O)cc3)n2C)n(C)c1=O,,inactive
COc1cc(Cn2cnnn2)ccc1O,,inactive
Cc1noc(C)c1C(=O)N1CCC[C@@]2(CCN(C(=O)Nc3cccc(F)c3)C2)C1,,inactive
COc1ccc(NC(=O)N2CC3(CCN(C(=O)c4cnccn4)CC3)C2)cc1,,inactive
CSc1nncc(-c2ccc(F)c(F)c2)n1,,11.2 µM (active)
CC(C)N(CCC(=O)c1ccc2ccccc2c1)Cc1ccccc1,,inactive
CNC(=S)N1CCN(c2cccc(OC)c2)CC1,,7.08 µM (active)
COc1ccc2nc(C)cc(SCC(=O)Nc3c(C)cc(C)cc3C)c2c1,,2.51 µM (active)
CCN(CC)CC[n+]1ccc2c(C)c3[nH]c4ccc(O)cc4c3c(C)c2c1,42.4% [at 11.4 µM],

Compound,"activity, negative = inhibition",AC50
CCC(C)(C)n1nnnc1C(C(C)C)N(Cc1ccco1)Cc1cc2cc3c(cc2[nH]c1=O)OCO3 (stereo not drawn),,10 µM (active)
COc1ccc(-n2c(=O)c(-c3cccs3)nc3cnc(N4CCOCC4)nc32)cc1,,inactive
Brc1cc2c(cc1/C=N/Nc1nc(N3CCCC3)nc(N3CCOCC3)n1)OCO2,,7.94 µM (active)
O=C(N/N=C/c1ccc(OCc2ccccc2)cc1)c1cccs1,,2.51 µM (active)
CC1=C(C(=O)N2CCCCCC2)C2(CCC(C)CC2)OC1=O (stereo not drawn),,10 µM (active)
O=C1[C@H]2[C@H]3[C@H](O)[C@H](O)C/C(=N/OC[C@@H](O)COCc4ccco4)[C@@H]3CC[C@@H]2C(=O)N1C1CCCCC1,9.78% [at 11.4 µM],
O=c1ccc2cc(O)c(O)cc2o1,,inactive
Brc1ccc([C@H]2CN3CCSC3=N2)cc1,,inactive
COCCNc1nc(SCc2ccccc2)nc2sc3c(c12)CCC3,,4.47 µM (active)
Cc1ccc(OCCCOc2cccc3cccnc23)cc1C,,1.12 µM (active)
CCOC(=O)c1nc(N)sc1C(=O)OCC,,inactive
C#CCN(C)Cc1ccccc1,,inactive
CC(C)OC(=O)c1cc2c(OC[C@@H](O)CNC(C)(C)C)cccc2[nH]1,,inactive
COc1ccc(C(=O)N2CCC[C@@]3(CCN(C(=O)NC(C)C)C3)C2)cc1,,inactive
COC(=O)[C@H]1C[C@@H]1[C@H](NC(=O)c1ccccc1)c1ccccc1,,7.94 µM (active)
CCN(CC)c1ccc(/C=C/c2nc3ccccc3s2)cc1,,2 µM (active)
COCC(=O)N/N=C/c1ccc(Sc2nc3ccccc3s2)o1,,14.1 µM (active)
CC(C)C(=O)N[C@H]1CCCN1C(=O)/C=C\c1ccccc1,-19.8% [at 11.4 µM],
CCOC(=O)c1sc(C)c(C(=O)NCC(C)(C)CN(C)C)c1N,,28.2 µM (active)
CSc1ccc2nnc(-c3cccc(F)c3)n2n1,,15.8 µM (active)
O=C(O)/C=C\C(=O)Nc1ncn[nH]1,10.9% [at 11.4 µM],
O=c1[nH]c(=O)n([C@@H]2C[C@H](O)[C@H](CO)O2)cc1I,,inactive
Nc1nc(Nc2ccccc2)nc2c1ncn2[C@@H]1O[C@@H](CO)[C@H](O)[C@H]1O,,0.631 µM (active)
COc1cc(/C=N\NC(=O)C2C(=O)NCC2c2ccccc2)cc(OC)c1O (stereo not drawn),,inactive

Compound,"activity, negative = inhibition",AC50
CCCCC/C=C\C[C@H](O)/C=C\c1cccc(C[C@H](O)CCCCO)n1,,inactive
CN1CCN(c2ncnc3ccc(-c4ccccc4Cl)cc23)CC1,,3.98 µM (active)
COc1cc(C=O)ccc1OCCOCCOc1ccccc1Cl,,1.26 µM (active)
CCOc1cc(/C=N/NC(=O)CNc2cccc(C)c2)ccc1OC(=O)c1ccccc1,,10 µM (active)
Cc1ccc2c(c1)N(CC(=O)NCc1cccs1)C(=O)C(C)O2 (stereo not drawn),,2.51 µM (active)
CCC(=O)NNC(=O)CCC(=O)Nc1ccccc1,,inactive
CCN1C(=O)CC(N2CCN(CC(=O)NC(C)C)CC2)C1=O (stereo not drawn),,inactive
O=c1oc2cc(N=Cc3ccc4c(c3)OCO4)ccc2c2ccccc12,-3.38% [at 11.4 µM],
Clc1cccc(CSc2nnc(-c3sccc3-n3cccc3)o2)c1,,1.58 µM (active)
CN1CCC[C@@H](CC2c3ccccc3Sc3ccccc32)C1,-31.2% [at 25.6 µM],
O=[N+]([O-])c1ccc(C2=Nn3c(nnc3-c3ccc(Cl)cc3)SC2)o1,,2.51 µM (active)
COc1ccccc1OCC(=O)NNC(=O)c1cnccn1,,inactive
Cc1ncc([N+](=O)[O-])n1CCO,,inactive
O=C(O)C1CCN(c2ncnc3ccc(-c4ccccc4C(F)(F)F)cc23)CC1,,inactive
COc1ccc(S(=O)(=O)N2CCCN(CCC(=O)Nc3cccc(C(F)(F)F)c3)CC2)cc1,,2.51 µM (active)
O=c1c(CCc2ccccc2)nc2cncnc2n1Cc1ccc(F)cc1,,6.31 µM (active)
CC(C)(S)[C@H](N)C(=O)O,4.04% [at 11.4 µM],
COc1ccccc1N1CCN(CCN2C(=O)CC3(CCCC3)CC2=O)CC1,,inactive
COCCn1c(Cc2ccccc2)nnc1SCc1nc2ccccc2c(=O)[nH]1,,inactive
CCOC(=O)CCCN,31.2% [at 11.4 µM],
COc1ccc(NC(=O)N2CC3(CCN(S(C)(=O)=O)CC3)C2)cc1,,inactive
Cc1cccc(NC(=O)CSc2nc3ccccc3c3nc(CCc4c(C)n[nH]c4C)nn23)c1,,7.94 µM (active)
c1cncc(-c2cc(NCc3cccs3)ncn2)c1,,inactive
Clc1ccc(Cn2c(CN3CCCC3)nc3ccccc32)cc1,,0.2 µM (active)

Compound,"activity, negative = inhibition",AC50
N[C@H](C(=O)O)c1ccc(C(=O)O)c(O)c1,,inactive
CCc1cc2c(nc1CC)CCN(CC/C(C)=N/O[C@@H](C)c1cn([C@H](CO)Cc3ccccc3)nn1)C2,-17.2% [at 11.4 µM] and -16.8% [at 11.4 µM],
CO[C@]1(NC(=O)[C@H](C(=O)O)c2ccc(O)cc2)C(=O)N2C(C(=O)O)=C(CSc3nnnn3C)CO[C@H]21,,inactive
CCC/C=C(\CCC)C(NS(=O)(=O)c1ccc(C(F)(F)F)cc1)c1ccccc1 (stereo not drawn),,0.398 µM (active)
CN1CCN(c2ncc3nc(-c4cc(F)cc(F)c4)c(=O)n(CCC#N)c3n2)CC1,,inactive
O=C(O)c1ccccc1/C=N\N=C1c2ccccc2-c2ccccc21,2.09% [at 11.4 µM],
CN[C@]1(C)[C@H]2CC[C@@H](C2)C1(C)C,,inactive
C/C(=C\C(=O)c1ccc(Br)cc1)NCc1ccc2c(c1)OCO2,,8.91 µM (active)
CN1CCN(c2ncc3nc(-c4cn(C)c5ccccc45)c(=O)n(CCc4ccccc4)c3n2)CC1,,inactive
O=C(CSc1ccccn1)Nc1nc2ccc(Br)cc2s1,,2 µM (active)
N#Cc1c(-c2ccccc2)ccnc1Oc1ccccc1,,1.58 µM (active)
Cc1ccc(COn2c(-c3ccc(Cl)cc3)nc3ccc([N+](=O)[O-])cc32)cc1,,inactive
CC(C)CSC[C@@H]1O[C@H](n2cnc3c(N)nccc32)[C@H](O)[C@@H]1O,39.2% [at 11.4 µM],
CC1Cc2ccccc2N1C(=O)CN1C(=O)COc2ccccc21 (stereo not drawn),,3.16 µM (active)
CS(=O)(=O)N1CCC2(CC1)CN(C(=O)Nc1ccccc1)C2,,inactive
C=CCNc1cnn(-c2ccc(C)cc2)c(=O)c1Cl,,11.2 µM (active)
C[C@H](N=C(NC#N)Nc1ccncc1)C(C)(C)C,,inactive
Cc1ccc([C@@H](O)c2cnc(C)n2Cc2ccccc2)cc1,,1.26 µM (active)
COC(=O)c1c(NC(=O)c2ccco2)sc2c1CCC2,,4.47 µM (active)
CCC/C=C(\CCC)C(NC(=O)Oc1ccc(F)cc1)c1ccc(C(=O)OC)cc1 (stereo not drawn),,inactive
O=C1CN(c2nc(-c3ccccc3)c3cc(Br)ccc3n2)c2ccccc2N1,,inactive
